Here are results for 48 compounds from PubChem BioAssay AID2685 (National Center for Advancing Translational Sciences (NCATS), 2010).

Hit rate of the full screen: of about 320,000 compounds, about 2,100 (0.66%) were called active. Not shown: some 53% with an inconclusive outcome. Calls follow the shape of the dose curve; as a rule, active = well fitted inhibition curve with a large enough effect in the signal ratio, with a control signal flat (not every such curve was filed as active); inconclusive = small, poorly fitted or top-dose-only effect, or effect the other way, or a change in a side signal; inactive = flat fitted curve, though single readings scatter; the % refers to the signal ratio. The sample as a whole holds a higher share of actives than the screen did.
Potency is read from the fitted curve at half-maximal effect.

The assay is described as follows: qHTS Assay for Lipid Storage Modulators in Drosophila S3 Cells.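 As to cell number change: cells counted by Cell Tracker Red CMTPX staining in the red channel.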 As to lipid storage change, negative = inhibition: % is scaled to controls: 0 for no effect and ±100 for the full control effect. As to conditions: BODIPY lipid droplet fluorescence, 18-24 h, cells fed with added oleic acid; cell number change: measured here: cell count max response; series mostly up to 46.1 µM; lipid storage change, negative = inhibition: at the top concentration. From the text:
NIH Molecular Libraries Probe Production Centers Network [MLPCN] NIH Chemical Genomics Center [NCGC] MLPCN Grant: 1 R03 MH085686-01 Assay Submitter (PI): Beller, Mathias; Max-Planck-Institut fur Biophysikalische Chemie NCGC Assay Overview: Storing lipids as a reservoir for energy or the anabolism of elementary metabolites is a common feature of probably all cells and is conserved from bacteria to humans. The universal cellular lipid storage organelle is the so-called lipid storage droplet (LD). Although ubiquitous, LDs share a simple structure composed of a hydrophobic core that harbors the storage lipids, which is shielded by a droplet-specific phospholipid monolayer to which proteins are attached. The current model of LD biogenesis involves an incorporation of the lipid core into the membrane leaflets of the endoplasmic reticulum (ER) followed by a subsequent budding-like maturation of a LD, which ultimately pinches off. Once released, LD volume can increase by localized lipogenesis or fusion of existing droplet. Storage lipids are re-mobilized enzymatically by lipase activity. Lipase regulation in the adipocyte is heavily studied and involves multiple components including catecholamine signaling, the LD-associated proteins Perilipin and comparative gene identification (CGI-58) and at least two lipases named hormone sensitive lipase (HSL) and adipocyte triglyceride lipase (ATGL). LD regulation outside of the adipocyte is poorly understood and only few components are known. However, there is an urgent need to learn more about ectopic fat depots as mislocalized storage of lipids, for example in the liver or muscle, is an eminent health problem associated with insulin resistance or the metabolic syndrome. We developed a laser-scanning cytometer assay to enable 1,536-well screening and combined the results of the small molecules screen with an RNAi database based on lipid storage.
Triacsin C (Sigma-Aldrich T-4540), an inhibitor of long-chain fatty acyl CoA synthetase that blocks synthesis of triglycerides, was used as a positive control for lipid under-storage. A total of 23 nL of compound solution of different concentrations were transferred to the assay plates using a Kalypsys pin tool equipped with a 1,536-pin array containing 10-nL slotted pins (FP1S10, 0.457-mm diameter, 50.8 mm long; V&P Scientific). One microliter of oleic acid (400 uM) was added, and the plate was lidded with stainless steel rubber gasket lined lids containing pinholes. […] Fluorescence was detected by excitation of the fluorophores with a 488-nm laser on an Acumen Explorer (TTP Lab Tech). The total intensity in channel 2 (500-530 nm) reflected lipid droplet accumulation. Cells were detected using channel 3 (575-640 nm) with 5-um width and 100-um depth filters. The ratio of the number of objects in PMT channel 2 over the number of objects in PMT channel 3 was also calculated. Percent activity was computed relative to an internal control (100% inhibited lipid droplet deposition due to the presence of 20 uM Triacsin C), which was added to 32 wells/plate.
On the technique in general: qHTS replaces the single test concentration by a dilution series.
As for `O=C(Nc1ccc(C2CCCCC2)cc1)C1CCN(c2ncccn2)CC1`, the “lipid storage change, negative = inhibition” value is 9.94% (inactive) and the cell number change was -8.69%.
As to `Cc1csc(N(C(=O)Cc2ccccc2F)c2ccccc2)n1`, the “lipid storage change, negative = inhibition” value was 12.9% (inactive) and the cell number change amounted to 3.81%.
As for `CC(=O)NC(Cc1ccc(C)cc1)C(=O)NC1CCN(C(=O)NCc2ccccc2)CC1` (stereo unspecified), the compound was classed as inactive and the cell number change was 13.3%.
With `Cc1ccc(S(=O)(=O)N2CCCCC2CCNC(=O)C(=O)NC2CCCC2)cc1` (stereo unspecified), the Potency was 0.184 µM (active) and the cell number change is -16.3%.
For the compound `O=C(Nc1nccs1)c1ccc(-c2ccc(Cl)cc2Cl)o1`, the “lipid storage change, negative = inhibition” value is -9.27% (inactive) and the cell number change worked out at -16.9%.
On to `O=C1c2ccccc2-c2c1cccc2C(=O)N(CCO)CCO`, for which the Potency is 25.9 µM (active) and the cell number change was -9.84%.
In the case of `COc1cccc(NC(=S)N2CCN(C)CC2)c1`, the “lipid storage change, negative = inhibition” value was -6.39% (inactive) and the cell number change was -7.43%.
The like results for `C=CCn1c(COc2cc(C)ccc2C(C)C)nnc1SCC(=O)c1c(N)n(C)c(=O)n(C)c1=O` were, in that order, 18.2% (inactive) and 25.2%.
The like results for `CC(=O)c1ccccn1` were, in that order, 9.67% (inactive) and 12.7%.
The like results for `Cc1ccccc1NC(=O)C(C)c1cccc(C(=O)c2ccccc2)c1` (stereo unspecified) were, in that order, -6.86% (inactive) and 28.9%.
Regarding `O=C(NCCCN1CCCC1=O)c1cc(S(=O)(=O)N2CCOCC2)ccc1Cl`, the “lipid storage change, negative = inhibition” value is -23.3% (inactive) and the cell number change was 15%.
Turning to `O=C(NCC1CCCC(CNC(=O)Nc2ccc(Cl)cn2)C1)Nc1ccc(Cl)cn1` (stereo unspecified), the Potency was 0.082 µM (active) and the cell number change was -15.8%.
With `COc1ccc(CCNC(=O)C2CCN(c3nn4c(=O)cc(C)nc4s3)CC2)cc1OC`, the “lipid storage change, negative = inhibition” value is -13.5% (inactive).
`CCOC(=O)Cc1csc(SCC(=O)Nc2cccc(Cl)c2)n1`: the “lipid storage change, negative = inhibition” value is -3.77% (inactive) and the cell number change is 13.5%.
The like results for `COc1ccc(C(=O)Nc2cnc(NC(=O)c3cccs3)cc2C)cc1` were, in that order, 25.6% (inactive) and -9.21%.
As for `Cc1cc(C)cc(OCC(=O)OCC(=O)NCc2cccs2)c1`, the “lipid storage change, negative = inhibition” value is -2.88% (inactive) and the cell number change was -3.19%.
Take `COc1ccccc1Nc1nnc(SCC(=O)NC2CC2)s1`: the “lipid storage change, negative = inhibition” value is 2.29% (inactive) and the cell number change was determined as -14.3%.
`COc1ccc(C(C)=O)cc1COC(=O)c1cc2ccccc2cc1O`: the Potency was 20.6 µM (active) and the cell number change was -9.52%.
Regarding `COC(=O)c1ccc(Cl)c(NC(=O)CN2CCN(C)CC2)c1`, the Potency is 25.9 µM (active) and the cell number change was found to be -16%.
For the compound `Cc1ccsc1/C=N/N=C/c1sccc1C`, the Potency was 18.4 µM (active) and the cell number change was -16.1%.
With `Cc1ccc(S(=O)(=O)Nc2ccc(-c3ccc4nncn4n3)cc2)cc1`, the “lipid storage change, negative = inhibition” value is 7.13% (inactive) and the cell number change was determined as -22.1%.
With `Oc1[nH]c2ccccc2c1N=Nc1c(F)c(F)c(C(F)(F)F)c(F)c1F`, the “lipid storage change, negative = inhibition” value was -3.87% (inactive) and the cell number change worked out at 14.6%.
For the compound `Cc1cc(C)cc(OCC(=O)OCC(=O)NCc2ccco2)c1`, the Potency is 23.1 µM (active) and the cell number change is 10.8%.
As for `C=CCNC(=S)NNC(=O)C(CCCC)CC(O)COCC(C)C` (stereo unspecified), the “lipid storage change, negative = inhibition” value was 7.02% (inactive) and the cell number change is 6.35%.
With `Clc1ccccc1-c1ncnc2ccc(Br)cc12`, the “lipid storage change, negative = inhibition” value was -0.0835% (inactive) and the cell number change is -18.5%.
Turning to `COc1ccc(CNC(=O)C(C)n2nc(C)c3c(C)n(-c4ccccc4)nc3c2=O)c(OC)c1` (stereo unspecified), the “lipid storage change, negative = inhibition” value was 6.4% (inactive) and the cell number change was 1.47%.
As to `CC(=O)c1cccc(NS(=O)(=O)c2ccc(N/C=C/C(=O)c3ccc(F)cc3)cc2)c1`, the outcome was inactive and the cell number change was determined as -28.4%.
The like results for `COc1ccc(N(CC(=O)NCc2ccco2)S(=O)(=O)c2ccccc2)cc1` were, in that order, “inactive” and 3.25%.
For the compound `CCCCc1ccc(NC(=S)NCCO)cc1`, the “lipid storage change, negative = inhibition” value was -23% (inactive).
Take `O=C(O)C1CC=CCC1C(=O)Nc1cc(Cl)ccc1Cl` (stereo unspecified): the “lipid storage change, negative = inhibition” value was 3.72% (inactive) and the cell number change was determined as -10.1%.
Take `Cc1ccc(CN2CCN(CC(C)C)C(CCO)C2)s1` (stereo unspecified): the “lipid storage change, negative = inhibition” value is 6.7% (inactive) and the cell number change was 20.3%.
Consider `CC12CN3CC(C)(CN(C1)C3c1ccccc1F)C2` (stereo unspecified), for which the outcome was inactive.
As for `CC(C)Sc1nc2c(c(=O)[nH]c(=O)n2C)n1Cc1ccccc1`, the “lipid storage change, negative = inhibition” value is -2.37% (inactive).
Turning to `Cc1cc(=O)oc2c(C)c(OC(C)C(=O)N3CC[C@@]4(O)CCCC[C@H]4C3)ccc12` (stereo partly specified), the Potency was 0.731 µM (active) and the cell number change came out at -0.971%.
For the compound `CS(=O)(=NS(=O)(=O)c1ccc(Cl)cc1)c1ccccc1` (stereo unspecified), the “lipid storage change, negative = inhibition” value was 4.24% (inactive) and the cell number change is 5.26%.
With `C=CCn1c(SC(F)F)nc2scc(-c3ccco3)c2c1=O`, the Potency is 0.058 µM (active) and the cell number change was 0.451%.
For the compound `O=C(NCc1ccc(Cl)cc1)N1CCN(S(=O)(=O)c2ccccc2)CC1`, the “lipid storage change, negative = inhibition” value was -6.54% (inactive) and the cell number change is 17.1%.
For `CC(=O)Nc1cccc(C(=O)/C=C/c2ccc[nH]2)c1`, the “lipid storage change, negative = inhibition” value was -0.805% (inactive) and the cell number change was found to be 9.89%.
The like results for `Cc1c(C(=O)NCCO)sc2nc3n(c(=O)c12)CCC3` were, in that order, -0.957% (inactive) and 20%.
In the case of `CCOC(=O)Cc1csc(NS(=O)(=O)c2ccc(C(F)(F)F)cc2)n1`, the “lipid storage change, negative = inhibition” value is 8.18% (inactive) and the cell number change is 3.37%.
As to `CSc1nsc(SCC(=O)Nc2nncs2)n1`, the “lipid storage change, negative = inhibition” value was 1.82% (inactive) and the cell number change came to 10.5%.
The like results for `COc1cc(/C=N/NS(=O)(=O)c2ccccc2)ccc1OS(=O)(=O)c1ccc(C)cc1` were, in that order, 8.09% (inactive) and 20.6%.
Regarding `CCN1CCN(C(CNS(=O)(=O)c2ccc(Br)cc2)c2cccnc2)CC1` (stereo unspecified), the call was inactive and the cell number change came out at -9.83%.
With `COC1=C/C(=C/c2c(N)n3nc(CC(=O)N4CCCCC4)sc3nc2=O)C=CC1=O`, the Potency was 14.6 µM (active) and the cell number change came to -9.68%.
As for `COC(=O)C1=C(C)NC(=O)/C1=C\c1ccc2c(c1)OCO2`, the compound was called inactive and the cell number change was -20.5%.
`CCCCn1c(CN2CCN(c3cccc(Cl)c3)CC2)nc2c1c(=O)n(C)c(=O)n2C`: the outcome was inactive.
Take `CCc1ccccc1NC(=O)COC(=O)c1cccs1`: the outcome was inactive and the cell number change turned out to be -3.91%.
With `CN(C)c1ccc(NC(=O)CN2CCC(N3CCCCC3)CC2)cc1`, the Potency was 23.1 µM (active) and the cell number change is -25.9%.
